# Screening results (PubChem BioAssay)
# TDP1 block = TDP1 (human) enzyme inhibition. Q9NUW8. recombinant TDP1, AlphaScreen DNA substrate cleavage. Potency, µM (series often up to 130 µM), for inactives: top-dose activity change, negative = inhibition, actives largely listed as inhibitors. 0.28% of 350,000 active. AID 485290; note: potency is the fitted concentration of half-maximal effect; nearly all actives have a fitted effect of over 40% in size
# Target sequence (Q9NUW8 whole entry, looked up): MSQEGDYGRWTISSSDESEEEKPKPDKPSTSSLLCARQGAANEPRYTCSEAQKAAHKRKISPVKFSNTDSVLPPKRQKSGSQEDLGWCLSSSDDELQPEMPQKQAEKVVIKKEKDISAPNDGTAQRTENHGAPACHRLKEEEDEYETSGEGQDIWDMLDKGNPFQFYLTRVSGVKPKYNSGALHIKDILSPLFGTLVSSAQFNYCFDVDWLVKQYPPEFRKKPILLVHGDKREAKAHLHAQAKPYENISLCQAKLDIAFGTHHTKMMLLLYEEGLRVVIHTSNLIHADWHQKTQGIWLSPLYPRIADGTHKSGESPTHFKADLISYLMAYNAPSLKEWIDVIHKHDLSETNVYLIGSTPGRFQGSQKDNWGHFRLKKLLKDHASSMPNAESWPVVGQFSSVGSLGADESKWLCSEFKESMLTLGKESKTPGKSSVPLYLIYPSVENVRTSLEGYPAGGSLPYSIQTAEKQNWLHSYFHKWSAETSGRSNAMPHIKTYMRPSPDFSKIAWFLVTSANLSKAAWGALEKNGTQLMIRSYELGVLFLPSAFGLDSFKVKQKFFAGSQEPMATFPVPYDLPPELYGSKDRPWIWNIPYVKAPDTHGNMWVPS
#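 AlphaScreen read-out: signal falls as enzyme removes the 3' tyrosine-FITC from a 5'-biotinylated DNA oligo (15 nM, 5 min, RT). Enzyme was E. coli-made recombinant Tdp1 at 1 nM, exposed to compound for 15 min beforehand; beads 10 ug/ml, 10 min.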
# IL-1B inflam inh = inflammasome signaling inhibition, IL-1 beta readout; THP-1 LPS/ATP IL-1B secretion, AlphaLISA, 16 h; active compounds read low; activity change, % at 57.5 µM; 4.7% of 360,000 active; AID 743279; in the data active = activity change below about -50%; inconclusive = mostly about -30% to -49%
#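 Secreted IL-1B measured by AlphaLISA bead assay after 16 h compound exposure of THP-1 cells; compounds (final up to 57.5 uM) added 1 h before LPS (250 ng/mL) and ATP (1.25 mM) stimulation; lower signal means less secretion.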
# CtBP-E1A inh = blocks the CtBP interaction with E1A; AlphaScreen GST-E1A/His-CtBP binding, 1536-well; active compounds read low; activity change, % (test concentration not listed); 0.49% of 340,000 active; in the data active = activity change below about -65%; inconclusive = mostly about -30% to -63%
#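 In 5 uL wells, 23 nL compound meets equimolar GST-E1A and His-CtBP (5X stock 125 nM each) for 2 h, 37 °C. Beads (5X, 50 ug/mL) then 1 h, 37 °C, dark.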
# DT40 TDP1 CPT = growth inhibition of DT40 Tdp1-/-;hTDP1 cells with camptothecin (screen for TDP1 inhibitors) | Potency, µM (doses to about 46.2 µM), inactives show at the top dose activity change, negative = growth inhibition, most hits filed as inhibitors | 12% of 420,000 active | chicken DT40 Tdp1-/-;hTDP1 cells + 20 nM CPT, ATP luminescence, 48 h; note: potency is the fitted concentration of half-maximal effect; nearly all actives have a fitted effect of over 55% in size
#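 Cell growth measured by CellTiter-Glo luminescence after a minimum 48 h, 37 C compound exposure with 20 nM CPT in Tdp1-knockout DT40 cells stably expressing hTDP1, seeded 400/well; qHTS titration format.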
# DT40 TDP1 no CPT = qHTS for Inhibitors of human tyrosyl-DNA phosphodiesterase 1 (TDP1): qHTS in cells in absence of CPT; DT40 Tdp1-/- hTDP1 cells, no CPT, ATP luminescence, 48 h; Potency, µM (doses to about 46.2 µM), inactives show top-dose activity change, negative = growth inhibition, usual class: inhibitors; 15% of 420,000 active; note: potency is the fitted concentration of half-maximal effect; nearly all actives have a fitted effect of over 55% in size
#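 No-CPT arm: Tdp1-/-;hTDP1 DT40 cells (400/well) plus compounds, incubated ≥48 hr at 37 °C. Readout CellTiter-Glo luminescence.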
# Six1-Eya2 inh = inhibitors of human Six1/Eya2 interaction. Q15475+O00167. AID 651725. AlphaScreen GST-Six1/His-Eya2 binding, biochemical; active compounds read low. activity change, % (no concentration beside the values). 0.56% of 360,000 active; in the data active = activity change below about -65%; inconclusive = mostly about -30% to -63%
#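 AlphaScreen with GST-Six1 and His-Eya2 (5X mix: 250 nM and 500 nM), glutathione donor and nickel acceptor beads; buffer 50 mM Tris pH 8.0, 300 mM NaCl, 1 mM TCEP; 1 h at 37 C in the dark.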
# An asterisk follows results filed as active; i = inactive; ? = inconclusive; . = not tested or not shown; [ ] = another dose, or the depositor's remark. A selection: hits, their analogues and other compounds. The true share with any hit is near 18%. Unless noted, calls come from the whole dose curve; as a rule, active = well fitted curve in the direction sought with a large enough effect; inconclusive = small, poorly fitted or top-dose-only effect, or another doubt; inactive = no such curve, though single readings can be large; an effect the other way counts as inactive or inconclusive. % is set by controls: 0 for no effect and ±100 for the full control effect.
SMILES,TDP1 block,IL-1B inflam inh,CtBP-E1A inh,DT40 TDP1 CPT,DT40 TDP1 no CPT,Six1-Eya2 inh
Cc1cc2nc(-c3ccc[nH]c3=O)[nH]c2cc1C,.,-14,.,7.3µM*,10µM*,19
CC(C)C[C@H](NC(=O)c1nc[nH]c1C(=O)N1CCNCC1)C(=O)OC(C)(C)C,-3%,-19,-11,-17%,7%,-5
CC(C)c1c(C(=O)N/N=C/c2ccc(Cl)cc2Cl)nnn1-c1nonc1N,2%,32,.,0%,?,8
CCN(C(=O)COC(=O)CCOc1cc(C)ccc1C)c1c(N)n(Cc2ccccc2)c(=O)[nH]c1=O,.,5,0,18µM*,?,1
CC(=O)OCCCNc1cc(Sc2ccc(C)cc2)c2nonc2c1[N+](=O)[O-],6%,-51*,-28,2.9µM*,3.3µM*,?
CC1CC(C)CN(C(=O)COC(=O)c2cncc(Br)c2)C1 (stereo unspecified),0%,13,0,0%,2%,0
COc1cccc(/C=N/NC(=S)NC2CC3CC2C2C=CCC32)c1O (stereo unspecified),.,.,-9,?,29µM*,-5
COc1ccc2c(c1)OC[C@H]1[C@H]2N2C(=O)c3ccc(C)cc3NC(=O)[C@@]2(C)[C@H]1c1ccccc1,2%,?,-3,23µM*,?,-14
COc1ccc(OC)c(NC(=O)CC2(CC(=O)O)CCCC2)c1,.,22,-4,3%,-3%,4
CC(OC(=O)c1ccc(F)cc1)C(=O)Nc1nc(-c2cccc([N+](=O)[O-])c2)cs1 (stereo unspecified),2%,?,-18,?,?,-1
CCOc1ccccc1NC(=O)C(CC)Sc1nc2ncccc2[nH]1 (stereo unspecified),4%,.,.,?,?,.
O=S(=O)(c1ccccc1)N1CCCC1c1cccs1 (stereo unspecified),6%,42,11,?,12µM*,3
O=C(NC(Cc1ccccc1)C(=O)N1CCN(S(=O)(=O)c2ccccc2)CC1)c1ccccc1 (stereo unspecified),.,-10,-11,?,-29%,-4
COCCNC(=O)C1(C)Cc2c(-c3ccc(N(C)C)cc3)ccnc2O1 (stereo unspecified),.,9,5,5.2µM*,4.6µM*,-5
COc1ccc(N2CCN(C(=O)CSc3nnc(-c4cc5ccccc5cc4O)n3C)CC2)cc1,6%,-11,?,23µM*,18µM*,?
Oc1ccc(CNc2ccc(C(F)(F)F)cc2F)c2cccnc12,0%,.,.,.,.,.
O[C@H]1C[C@H](c2ccccc2)N(Cc2cccs2)C[C@@H]1n1cc(C2CC2)nn1,.,-10,4,?,21µM*,-4
CCn1c(=O)c(C(=O)NCc2ccc(OC)cc2)c(O)c2ccccc21,3%,40,7,23µM*,23µM*,9
CCO[C@@H]1OC(C(=O)NCc2nc3ccccc3[nH]2)=C[C@H](C2CC2)[C@H]1CCCO,5%,18,3,4.6µM*,2.9µM*,-2
CCC1CCCN1Cn1cnc2c([nH]c3ccc(Cl)cc32)c1=O (stereo unspecified),3%,?,6,-7%,?,8
COc1cccc(/C=N/NC(=O)c2cccc([N+](=O)[O-])c2)c1OS(=O)(=O)c1ccccc1,6%,-20,-9,?,16µM*,-11
CCOC(=O)c1ccc2oc(=O)n(Cc3ccccc3)c2c1,-1%,.,.,-28%,-23%,.
CCN(CC)CCCNC(=O)c1cc(-c2ccc3c(c2)OCO3)on1,.,-2,-2,0%,-10%,-5
FC(F)(F)c1ccc(CSc2ccccn2)cc1,-3%,-61*,12,-3%,-26%,5
O=C(OCC(=O)N1CCN(c2ccccc2)CC1)c1cc(Cl)ccc1[N+](=O)[O-],4%,-3,-15,-18%,-11%,-18
SMILES,TDP1 block,IL-1B inflam inh,CtBP-E1A inh,DT40 TDP1 CPT,DT40 TDP1 no CPT,Six1-Eya2 inh
Cc1cc(=O)n(CC(=O)Nc2ccc([N+](=O)[O-])cc2)c(-n2nc(C)cc2C)n1,5%,.,.,18µM*,21µM*,.
COc1ccc(N2CCN(C(=O)CCNC(=O)c3ccc(C(C)(C)C)cc3)CC2)cc1,8%,13,-6,18µM*,?,-7
COc1ccc(/C=C2\N=C(SC)N(C)C2=O)cc1,0%,3,-16,-3%,-3%,1
C=CCC(CC=C)(CNC(=O)C(=O)Nc1cc(C)ccc1OC)c1ccc(OC)c(OC)c1,-2%,.,.,8.2µM*,16µM*,.
COc1cccc(-n2ccnc2SCC(=O)Nc2cccc(C)c2C)c1,9%,.,.,21µM*,16µM*,.
CCCCC(=O)N1CCN(c2nc3c(C)c(C)ccc3s2)CC1,-5%,.,.,?,18µM*,.
COc1ccc(C)c2sc(NC(=O)c3ccc(S(=O)(=O)N4CCCCC4)cc3)nc12,3%,.,.,-26%,-2%,.
O=C(Cn1cnc2scc(-c3ccccc3)c2c1=O)NCc1ccco1,-2%,-8,.,-18%,?,0
N=C1C(c2nc(-c3ccc(F)cc3)cs2)=C(O)CN1Cc1ccc(Cl)cc1,0%,-6,-1,-7%,-12%,2
O=C1c2cccc3cccc(c23)C(=O)N1CC1CCN(CC(O)COCc2ccc3c(c2)OCO3)CC1 (stereo unspecified),5%,-81*,9,?,?,-11
CCCOc1ccc(C(=O)CCC(=O)NNC(=O)c2ccncc2)cc1,3%,13,3,7%,8%,-2
O=C(CSc1nc(=O)n(CCN2CCOCC2)c2c1CCC2)Nc1ccccc1,3%,.,.,18%,1%,.
CC(C)OCCCNC(=O)c1ccc2c(c1)N(Cc1c(F)cccc1Cl)C(=O)c1ccccc1S2,2%,.,.,23µM*,26µM*,.
C/C(CC(=O)Nc1ccccc1C#N)=N\NC(=O)c1ccncc1,1%,-6,-5,27%,7%,-2
COC(=O)c1sc(NC(=O)c2ccc(Cn3cc(Cl)cn3)o2)c(C#N)c1C,.,16,-3,16µM*,?,-2
Cc1c(C(=O)NCCSCc2ccc(F)cc2)cnn1-c1ccc(Cl)cc1,0%,.,-2,-13%,?,-7
Cc1cc(OCC(=O)Nc2c(C(C)C)cccc2C(C)C)no1,.,30,5,13µM*,8.2µM*,-1
c1cc(C2CCCCC2)ccc1Oc1nc(N2CCOCC2)nc(N2CCOCC2)n1,-5%,10,2,-26%,-15%,2
